GoLoco inh red: qHTS Assay for Inhibitors of RGS12 GoLoco Motif Activity (Red Fluorophore); Guanine nucleotide-binding protein G(i) subunit alpha-1 (Homo sapiens), P63096; Potency, µM (top dose mostly 61.6 µM), for inactives: top-dose activity, negative = inhibition, most hits filed as inhibitors; 230,000 compounds, 0.44% hits; Gai1:RGS12 GoLoco peptide FP, rhodamine, 10 min; active = well fitted inhibition curve with a large enough effect, not every such curve was filed as active; inactive = no such curve, though single readings can be large or run the other way; also: potency is read from the fitted curve at half-maximal effect; nearly all actives have a fitted effect of over 30% in size
Sfp inh: qHTS Assay for Inhibitors of Bacillus subtilis Sfp phosphopantetheinyl transferase (PPTase); 4'-phosphopantetheinyl transferase ffp (Bacillus subtilis), Q9F4F7; Biochemical Sfp PPTase activity, qHTS; Potency, µM, for the others: largest response in the series, negative = inhibition, most hits filed as inhibitors; 310,000 compounds, 3.5% hits; AID 1490, 2009; active = well fitted curve in the direction sought with a large enough effect; inconclusive = small, poorly fitted or top-dose-only effect, or another doubt; inactive = no such curve, though single readings can be large; an effect the other way counts as inactive or inconclusive;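 also: the enzyme is Sfp with the accession as filed and its product quenches rhodamine fluorescence; potency is read from the fitted curve at half-maximal effect; 0% = enzyme reaction without inhibitor and -100% = no enzyme wells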
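Reaction rates are the 30-min fluorescence difference (ex 525, em 598 nm) in wells containing 15 nM Sfp, 5 uM rhodamine-CoA and 12.5 uM BHQ-2-YbbR at pH 7.6 with 10 mM MgCl2.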
Coupling enz: qHTS Assay for Inhibitors of Fructose-1,6-bisphosphate Aldolase from Giardia Lamblia: Coupling assay counterscreen; activity change, negative = inhibition, % at 58.2 µM, hits read low; coupling enzyme system counterscreen, AmpLite Red fluorescence; 290,000 compounds, 0.67% hits; in the data active = activity change below about -30%
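Fluorescence at 525 nm excitation and 598 nm emission measured inhibition of the coupled detection system without aldolase. Compounds (at 57.5 uM final) were preincubated 10 min at room temperature with coupling enzyme reagent before a 20 min substrate/AmpLite Red step.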
ALDH1A1 inh: qHTS Assay for Inhibitors of Aldehyde Dehydrogenase 1 (ALDH1A1); Aldehyde dehydrogenase 1A1 (Homo sapiens), P00352; Purified ALDH1A1, NADH fluorescence, propionaldehyde substrate; Potency, µM (doses to about 75.3 µM), for the others: top-dose activity, negative = inhibition, actives largely listed as inhibitors; 220,000 compounds, 7.3% hits;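 also: potency is read from the fitted curve at half-maximal effect; plate controls were no enzyme wells and a reference inhibitor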
NPSR antagonist: qHTS Assay for Antagonists of the Neuropeptide S Receptor: cAMP Signal Transduction | 220,000 compounds, 1% hits | CHO-NPSR cells, cAMP TR-FRET, antagonist mode | AID 1461, 2008 | Potency, µM (highest dose often 38.3 µM), for the others: top-dose activity change, negative = inhibition, usual class: inhibitors; active = well fitted curve in the direction sought with a large enough effect; inconclusive = small, poorly fitted or top-dose-only effect, or another doubt; inactive = no such curve, though single readings can be large; an effect the other way counts as inactive or inconclusive; also: potency is read from the fitted curve at half-maximal effect; nearly all actives have a fitted effect of over 50% in size
Target sequence (Q6W5P4 whole entry, looked up): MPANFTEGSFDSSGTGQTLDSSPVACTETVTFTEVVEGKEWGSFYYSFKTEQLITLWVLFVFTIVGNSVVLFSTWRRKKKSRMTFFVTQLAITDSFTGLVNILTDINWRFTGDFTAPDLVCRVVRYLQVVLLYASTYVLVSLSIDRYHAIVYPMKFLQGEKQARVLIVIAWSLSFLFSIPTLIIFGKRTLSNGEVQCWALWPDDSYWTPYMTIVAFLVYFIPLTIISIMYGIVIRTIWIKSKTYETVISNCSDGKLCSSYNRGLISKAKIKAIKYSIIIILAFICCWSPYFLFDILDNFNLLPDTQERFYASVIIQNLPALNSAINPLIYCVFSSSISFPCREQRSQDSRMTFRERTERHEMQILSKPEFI
KDM4E inh: qHTS Assay for Inhibitors of Human Jumonji Domain Containing 2E (JMJD2E) | Lysine-specific demethylase 4E (Homo sapiens), B2RXH2 | JMJD2E catalytic domain, FDH-coupled NADH fluorescence (FDH is formaldehyde dehydrogenase) | Potency, µM (series often up to 57.1 µM), inactives show top-dose activity change, negative = inhibition, most hits filed as inhibitors | 230,000 compounds, 1.6% hits | AID 2147, 2009;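 also: potency is read from the fitted curve at half-maximal effect; 0% = wells with enzyme and -100% = buffer wells without enzyme; nearly all actives have a fitted effect of over 50% in size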
Target sequence (B2RXH2 1-337 limits assumed): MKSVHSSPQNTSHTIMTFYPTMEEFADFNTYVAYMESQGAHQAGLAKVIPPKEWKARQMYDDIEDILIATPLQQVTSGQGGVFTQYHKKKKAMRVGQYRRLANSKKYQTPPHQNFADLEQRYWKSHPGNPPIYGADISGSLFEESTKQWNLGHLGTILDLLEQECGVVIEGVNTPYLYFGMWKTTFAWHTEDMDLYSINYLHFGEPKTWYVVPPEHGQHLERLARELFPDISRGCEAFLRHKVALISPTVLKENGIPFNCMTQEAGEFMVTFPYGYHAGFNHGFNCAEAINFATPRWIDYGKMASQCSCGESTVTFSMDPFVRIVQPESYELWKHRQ
Numbers without * were called inactive; ? = inconclusive; . = not tested or not shown; ! = not confirmed by another sample; [ ] = another dose, or the depositor's remark. This is a sample that favours compounds with a hit; in the whole collection about 8.5% have one here. Unless noted, calls follow the shape of the dose curve; as a rule, active = well fitted inhibition curve with a large enough effect (not every such curve was filed as active); inconclusive = small, poorly fitted or top-dose-only effect, or another doubt; inactive = no such curve, though single readings can be large or run the other way. Unless noted, % is scaled to controls: 0 for no effect and ±100 for the full control effect.

SMILES	GoLoco inh red	Sfp inh	Coupling enz	ALDH1A1 inh	NPSR antagonist	KDM4E inh
CCCC1(C(=O)OC)C=C2C(=C(C(C)C)C(=O)C2C)CN1 (stereo unspecified)	-0.5%	11.1%	-3.9	?	.	?
COC(=O)c1cc(NC(=S)NCc2ccc(Cl)cc2)cc(C(=O)OC)c1	23.6%	-2.7%	1.0	11.2µM*	-5.4%	-18.7%
Cc1ccc(NC(=O)CNc2ccc(OC(C)C)cc2)c(C)c1	2.6%	2.8%	-8.1	4.47µM*	-3.0%[46.1 µM]	-4.6%
O=C(c1nc2ccccn2c1CN1CCC(Cc2ccccc2)CC1)N1CCCC1	5.3%	2.8%	1.1	11.2µM*	7.1%	-9.5%
CC(C)(C)c1ccc(NC(=O)c2ccsc2)cc1	19.9%	79.4µM*	-20.7	.	55.6%	-0.5%
COc1ccc(Cn2nnnc2CN(Cc2cc3cccc(C)c3[nH]c2=O)C2CCCC2)cc1	5.7%	0.4%	0.1	?	-17.6%[46.1 µM]	?
CC(=O)C(=Cc1ccc(O)cc1)C(C)=O	3.2%	-12.6%	0.4	7.08µM*	-10.6%	?
O=[N+]([O-])c1cccc(Cl)c1NCCNS(=O)(=O)c1ccccc1	-3.5%	7.1%	-1.0	11.2µM*	2.3%[46.1 µM]	-1.2%
CCN(CC)Cc1cc(C(C)=O)ccc1OCC(C)C	-12.7%	-9.7%	-4.0	1.12µM*	18.2%[46.1 µM]	-5.0%
CN1CCc2cc(Cl)c(O)cc2[C@@H](c2ccccc2)C1	5.2%	13.6%	2.4	-6.6%	8.8%	6.0%
Cc1cccc(OCCCN2C(=O)C(=O)c3cc(C)ccc32)c1	10.1%	-0.1%	-9.2	0.1µM*	8.8%	-1.3%
CC1(C)c2ccccc2N2CCC(=O)NC21/C=C/c1ccco1 (stereo unspecified)	14.9%	39.8µM*	2.1	1.4%	-5.4%[46.1 µM]	?
Cc1ccccc1C(=O)N1CCN(c2ccc([N+](=O)[O-])c(N3CCOCC3)c2)CC1	7.9%	1.1%	8.0	?	-13.9%[46.1 µM]	2.8%
CCCCN(C)c1nc(-c2ccco2)c2c(c1C#N)CC(C)(C)OC2	9.1%	35.5µM*	3.9	?	?	?
CCOC(=O)c1cnc2c(C)cccc2c1Nc1cccc(C(=O)O)c1	0.4%	11.4%	16.6	.	-34.7%	5.1%
CC1C(=O)C(C)(C)C(=O)OC1c1ccc([N+](=O)[O-])cc1 (stereo unspecified)	.	1.5%	0.9	.	.	.
CC1(C)CC(=O)C(C(C#Cc2ccccc2)C2=C(O)CC(C)(C)CC2=O)=C(O)C1	-6.2%	?	.	6.31µM*	-15.2%[46.1 µM]	-13.9%
Cc1c(N=C2C=C(Br)C(=O)C(Br)=C2)c(=O)n(-c2ccccc2)n1C	-3.1%	39.8µM*	-5.0	10µM*	-27.5%	-15.9%
COc1cc(OC)cc(C(=O)N2CCN(C(=O)c3cccnc3)CC2)c1	.	11.2%	0.6	.	.	.
CC(C)c1ccc(S(=O)(=O)/N=C2/C=C(Sc3ncn[nH]3)C(=O)c3ccccc32)cc1	-40.0%	2µM*	-91.8*	1.78µM*	10µM*	0.6%
O=C(N/N=C/C=C/c1ccccc1)c1cccnc1	8.3%	13.1%	-3.0	.	28.5%	-1.4%
CN(C)c1ccc(/C=N\NC(=O)c2csnn2)cc1	-0.4%	39.8µM*	2.0	1µM*	?	-20.8%
O=C(NCc1ccccc1)C1(c2ccccc2)CCN(S(=O)(=O)c2ccccc2)CC1	9.4%	-16.0%	-1.3	8.91µM*	-29.3%[46.1 µM]	4.4%
CC(=O)CSCc1ccccn1	-4.3%[14.2 µM]	.	.	3.55µM*	.	.
Cc1cc(NC(=O)CSc2nnnn2-c2ccccc2F)no1	.	13.4%	2.2	.	.	.
SMILES	GoLoco inh red	Sfp inh	Coupling enz	ALDH1A1 inh	NPSR antagonist	KDM4E inh
Cc1ccc(Nc2nc(N)[nH]c(=O)c2N=O)cc1	2.5%	?	5.8	.	-9.0%	?
CC1(c2ccccc2)CC(C)(C)N2C(=O)C(=O)c3cccc1c32 (stereo unspecified)	12.0%	?	-0.8	0.501µM*	-57.6%	-5.3%
CSc1nc(=O)n2cc(C)ccc2n1	-3.9%	14.0%	2.1	2.7%	15.5%	-21.4%
CN1C(=O)N(C)C2=NNC=NC2(O)C1=O (stereo unspecified)	-1.5%	-25.3%	-45.9*	?	.	?
CCc1cccc2c(C(=O)CSc3nncn3C)c[nH]c12	1.0%	16.9%	0.0	10.0%	-4.9%	-5.4%
CCOC(=O)c1c(NC(=O)CCS(=O)(=O)c2ccccc2)sc2c1CCN(C(C)C)C2	.	-8.2%	1.5	.	.	.
O=C(NC1CCCCCC1)c1ccc(Br)o1	.	10.8%	-0.2	.	.	.
CC(C)=C1C2C=CC1C1C(=O)N(c3ccc4c(c3)OCO4)C(=O)C21 (stereo unspecified)	-27.0%	?	-7.9	3.55µM*	-5.4%[46.1 µM]	-0.1%
CCN(CC)c1ccc(/C=C2/C(=O)ON=C2C)cc1	99.8%	-16.4%	-0.7	1.5µM*	-16.5%	5.4%
CCNC(=O)NC(=O)COC(=O)CCCc1nc2ccccc2s1	3.6%	-12.0%	-6.4	?	-3.3%	2.3%
S=C(NCCc1ccccc1)Nc1cnc2ccccc2c1	5.1%	5.4%	-0.1	?	-22.2%	25.1µM*
COCCn1c(N)c(C(=O)NS(=O)(=O)c2ccc(C)cc2)c(=O)[nH]c1=O	-8.9%	-5.7%	3.0	15.8µM*	0.8%	-0.7%
CCN(CC)C(=O)c1ccc(Nc2nnc(C)c3ccccc23)cc1	9.8%	9.5%	2.0	3.98µM*	-10.0%[46.1 µM]	1.0%
COc1cccc(/C=N/NC(=O)c2ccc3nc[nH]c3c2)c1O	10.6%	30.3%	1.0	.	-9.6%	10µM*
CC1=CN2C(=N)/C(=C/c3ccc([N+](=O)[O-])o3)C(=O)N=C2S1	93.8%	35.5µM*	-32.5*	3.55µM*	12.6µM*	28.2µM*
COc1cc(C2C(C(=O)c3ccco3)=C(O)C(=O)N2CCc2ccccc2)ccc1O (stereo unspecified)	4.9%	5.4%	7.4	6.4%	-10.9%[46.1 µM]	-9.8%

Screens from PubChem.
